# From PubChem BioAssay (Tox21)
# Unmarked numbers belong to inactive results. Records with an inconclusive call do not appear. Where a call stands in place of a potency, no number is given. Active and inactive are the calls of the source. Unless noted, calls come from the whole dose curve; as a rule, active = well fitted curve in the direction sought with a large enough effect in the repeat runs; inconclusive = weak or mixed curves; inactive = no such curve, though single readings can be large; an effect the other way counts as inactive or inconclusive.
# How the values were obtained:
# [1] = qHTS assay to identify small molecule agonists of the hypoxia (HIF-1) signaling pathway (AID 1224846; active = well fitted activation curve with a large enough effect in the signal ratio in the repeat runs, not every such curve was filed as active; the % refers to the signal ratio)
# Procedure, shortened: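 Compounds added to ME-180 cells carrying hypoxia-response-element beta-lactamase reporter (0.5% dialyzed FBS, 5 h preplating), 17 h at 37C; agonist activity detected by CCF4-AM B/G FRET read-out.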
# [2] = qHTS assay to identify small molecule agonists of H2AX - cell viability counter screen (AID 1224847; calls by dose curve;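 note: wild-type CHO-K1 cells; top concentration of the series differs between compounds; nearly all actives have a fitted effect of over 30% in size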)
# Procedure, shortened: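 CHO-K1 wt, 1000 cells/well, o/n 37C; cpds 15 conc, 3 h 37C, 0.76% DMSO; CellTiter-Glo, 30 min RT, luminescence.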
# [3] = qHTS assay to identify small molecule antagonists of the estrogen related receptor (ERR) signaling pathway from Tox21 library (AID 1224848); note: nearly all actives have a fitted effect of over 50% in size
# Procedure, shortened: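 First, 2,000 ERR cells per well were plated and held 6 h at 37 C/5% CO2. Next, compounds in DMSO were pinned in and left 18 h at 37 C. Finally, ONE-Glo was added and luminescence read after 30 min at room temperature.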
# [4] = qHTS assay to identify small molecule agonists of the estrogen related receptor (ERR) signaling pathway from Tox21 library (AID 1224849; calls by dose curve; note: nearly all actives have a fitted effect of over 15% in size); settings: ERR reporter cell line, ONE-Glo luciferase, 18 h; at 92.4 µM (top of the series) unless noted
# Procedure, shortened: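 Luminescent agonist read-out (One-Glo, 30-minute room-temperature incubation) following 18-hour compound treatment at 37 C of the ERR cell line, which had been plated 6 hours before dosing.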
# [5] = qHTS RealTime-Glo MT Cell Viability Assay in HepG2 cells - 24 hour (AID 1224867); note: nearly all actives have a fitted effect of over 50% in size
# Procedure, shortened: (§1)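 HepG2 suspension premixed with RealTime-Glo reagents is plated at 600 cells per well and left 5 h at 37 C/5% CO2. Compounds in DMSO then go in, and bioluminescence reflecting viable cell number is recorded over 40 h.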
# [6] = A CellTox Green Cytotoxicity Assay to monitor cytotoxicity in HEK293 cells - 0 hour (AID 1224869); note: nearly all actives have a fitted effect of over 50% in size; note: potency is the fitted concentration of half-maximal effect
# Procedure, shortened: (§2)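 Fluorescence from a DNA-binding dye excluded by viable cells was measured repeatedly in the same HEK293 wells (600 cells/well) during continuous compound exposure at 37 C. Each assay gives one read point: 0, 8, 16, 24, 32 or 40 h.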
# [7] = qHTS RealTime-Glo MT Cell Viability Assay in HepG2 cells - 40 hour (AID 1224870); note: nearly all actives have a fitted effect of over 50% in size
# Procedure, shortened: (§3)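 HepG2 cells mixed with RealTime-Glo MT reagents (NanoLuc plus cell-permeant prosubstrate) were seeded at 600 cells/well, incubated 5 h at 37 C/5% CO2, then pinned with compounds in DMSO; nonlytic luminescence tracked viability during 40 h treatment.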
# [8] = qHTS RealTime-Glo MT Cell Viability Assay in HEK293 cells - 16 hour (AID 1224872); note: nearly all actives have a fitted effect of over 50% in size; note: potency is the fitted concentration of half-maximal effect
# Procedure, shortened: (§4)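 Reads taken at 0, 8, 16, 24, 32 and 40 h from the same wells. HEK293 cells (600/well) carried RealTime-Glo reagents from seeding, with compound added after a 5 h settle at 37 C.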
# [9] = qHTS RealTime-Glo MT Cell Viability Assay in HepG2 cells - 8 hour (AID 1224873); note: nearly all actives have a fitted effect of over 55% in size
# Procedure, shortened: as §3
# [10] = A CellTox Green Cytotoxicity Assay to monitor cytotoxicity in HEK293 cells - 24 hour (AID 1224875); note: nearly all actives have a fitted effect of over 45% in size
# Procedure, shortened: as §2
# [11] = A CellTox Green Cytotoxicity Assay to monitor cytotoxicity in HepG2 cells - 16 hour (AID 1224876); note: nearly all actives have a fitted effect of over 45% in size; note: potency is the fitted concentration of half-maximal effect
# Procedure, shortened: (§5)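 Real-time cytotoxicity: fluorescence of a cell-impermeant cyanine dye binding DNA of dead HepG2 cells, measured repeatedly (0–40 h) during compound exposure at 37 C. Cells seeded 600/well with reagent, dosed after 5 h.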
# [12] = qHTS RealTime-Glo MT Cell Viability Assay in HepG2 cells - 32 hour (AID 1224877); note: nearly all actives have a fitted effect of over 55% in size
# Procedure, shortened: as §1
# [13] = A CellTox Green Cytotoxicity Assay to monitor cytotoxicity in HepG2 cells - 24 hour (AID 1224878); note: nearly all actives have a fitted effect of over 45% in size; note: potency is the fitted concentration of half-maximal effect
# Procedure, shortened: as §5
# [14] = A CellTox Green Cytotoxicity Assay to monitor cytotoxicity in HepG2 cells - 40 hour (AID 1224879); note: nearly all actives have a fitted effect of over 40% in size; note: potency is the fitted concentration of half-maximal effect
# Procedure, shortened: as §5
# [15] = qHTS RealTime-Glo MT Cell Viability Assay in HEK293 cells - 0 hour (AID 1224880); note: top concentration of the series differs between compounds; nearly all actives have a fitted effect of over 45% in size
# Procedure, shortened: (§6)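 Luminescence, which tracks viable cell number through reduction of the prosubstrate to a NanoLuc substrate, was read over continuous 37 C culture. Cells (600/well) were premixed with reagent and rested 5 h before 23 nL of compound in DMSO was pinned.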
# [16] = A CellTox Green Cytotoxicity Assay to monitor cytotoxicity in HEK293 cells - 32 hour (AID 1224881); note: nearly all actives have a fitted effect of over 40% in size; note: potency is the fitted concentration of half-maximal effect
# Procedure, shortened: as §2
# [17] = A CellTox Green Cytotoxicity Assay to monitor cytotoxicity in HepG2 cells - 0 hour (AID 1224882); note: nearly all actives have a fitted effect of over 35% in size
# Procedure, shortened: as §5
# [18] = qHTS RealTime-Glo MT Cell Viability Assay in HEK293 cells - 32 hour (AID 1224868); note: nearly all actives have a fitted effect of over 50% in size; note: potency is the fitted concentration of half-maximal effect
# Procedure, shortened: as §4
# [19] = A CellTox Green Cytotoxicity Assay to monitor cytotoxicity in HEK293 cells - 40 hour (AID 1224871); note: nearly all actives have a fitted effect of over 45% in size
# Procedure, shortened: as §2
# [20] = qHTS RealTime-Glo MT Cell Viability Assay in HEK293 cells - 40 hour (AID 1224874); settings: RealTime-Glo luminescence; max response: hits give low values; note: nearly all actives have a fitted effect of over 50% in size
# Procedure, shortened: as §6
Compound,outcome [1],Potency [2],Potency [3],"activity change, positive = activation [4] [%]",Potency [5],Potency [6],Potency [7],Potency [8],Potency [9],Potency [10],Potency [11],Potency [12],Potency [13],Potency [14],Potency [15],Potency [16],Potency [17],Potency [18],Potency [19],max response [20] [%]
COc1ccc(/C(=C/C(=O)N2CCOCC2)c2ccc(Cl)cc2)cc1OC,inactive,inactive,inactive,-10.9,inactive,inactive,inactive,inactive,inactive,inactive,inactive,inactive,inactive,inactive,inactive,inactive,inactive,–,–,–
CS(=O)(=O)c1ccc(C(=O)C2C(=O)CCCC2=O)c([N+](=O)[O-])c1,inactive,inactive,inactive,-0.0686,inactive,44.4 µM (active),inactive,12.5 µM (active),inactive,–,44.4 µM (active),inactive,39.6 µM (active),2.23 µM (active),inactive,44.4 µM (active),–,–,–,–
COS(=O)(=O)c1ccc(C)cc1,inactive,inactive,–,–,inactive,inactive,inactive,inactive,inactive,–,inactive,inactive,inactive,inactive,inactive,inactive,inactive,inactive,inactive,16.1
O=C(O)COc1nc(Cl)c(Cl)cc1Cl,inactive,inactive,–,–,inactive,–,inactive,inactive,inactive,–,12.6 µM (active),inactive,–,inactive,inactive,–,–,–,–,–
CCCSP(=O)(OCC)SCCC,inactive,inactive,–,–,inactive,–,inactive,inactive,inactive,inactive,inactive,inactive,inactive,inactive,inactive,inactive,inactive,inactive,inactive,-0.268
FC(Cl)(Cl)Cl,inactive,inactive,–,–,inactive,inactive,inactive,inactive,inactive,inactive,inactive,inactive,inactive,inactive,inactive,inactive,inactive,inactive,–,–
N#C/C=C/c1ccccc1,inactive,inactive,–,–,inactive,–,inactive,inactive,inactive,inactive,inactive,inactive,inactive,inactive,inactive,inactive,inactive,inactive,inactive,–
CCOP(=S)(OCC)SCS(=O)(=O)C(C)(C)C,inactive,inactive,–,–,inactive,inactive,inactive,inactive,–,–,inactive,–,inactive,inactive,inactive,inactive,inactive,inactive,inactive,-15.1
CCN,inactive,inactive,–,–,inactive,inactive,inactive,inactive,inactive,inactive,inactive,–,inactive,inactive,inactive,inactive,inactive,inactive,inactive,–
Nc1c(Oc2ccccc2)cc(O)c2c1C(=O)c1ccccc1C2=O,inactive,inactive,–,–,inactive,inactive,inactive,10.7 µM (active),inactive,–,inactive,inactive,inactive,inactive,inactive,inactive,inactive,19 µM (active),inactive,–
NNC(=O)c1ccccc1,inactive,inactive,–,–,inactive,inactive,inactive,inactive,–,inactive,inactive,inactive,inactive,inactive,inactive,inactive,inactive,inactive,inactive,–
CC(C)CCCCCOC(=O)c1ccccc1C(=O)OCCCCCC(C)C,inactive,inactive,–,–,inactive,inactive,inactive,inactive,–,inactive,inactive,–,inactive,inactive,inactive,inactive,inactive,inactive,inactive,–
CN(C)[C@@H]1C(=O)C(C(N)=O)=C(O)[C@@]2(O)C(=O)C3=C(O)c4c(O)ccc(Cl)c4[C@@](C)(O)[C@H]3C[C@@H]12,inactive,inactive,–,–,inactive,inactive,inactive,inactive,inactive,inactive,inactive,inactive,inactive,inactive,inactive,inactive,–,–,inactive,–
Cc1c(Cl)c(=O)oc2cc(OP(=O)(OCCCl)OCCCl)ccc12,inactive,inactive,–,–,inactive,inactive,inactive,–,–,–,inactive,inactive,inactive,inactive,inactive,inactive,inactive,–,inactive,–
Oc1ccccc1Br,inactive,inactive,–,–,inactive,inactive,inactive,inactive,inactive,inactive,inactive,inactive,inactive,inactive,inactive,inactive,inactive,inactive,–,3.02
CCOC(=O)c1ccccc1S(=O)(=O)NC(=O)Nc1nc(Cl)cc(OC)n1,inactive,inactive,–,–,inactive,–,inactive,–,inactive,–,inactive,inactive,inactive,inactive,–,54.9 µM (active),inactive,–,–,–
